Each sequence was assayed on LXRb homodimer (NR concentration 270 nM) (assay: PBM binding z-score (relative to random genomic background probes); higher = stronger binding; sequences stand for … in GC…GCGATTGACAGCGTAGAATGAAGG).
Method in brief: (§1)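 Binding z-scores take random background probes as their reference. They come from custom Agilent 4×180K protein-binding microarrays incubated 1 h with ligand-free nuclear receptor dimers, with antibodies against each partner (one per run) detecting binding. Scanned fluorescence was regression-normalized.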

Sequence | PBM binding z-score
AATACTGGGTCATCGTAGGCCAGAGTACGCACAG | 0.0752
CAGCCTAGGTCAGGGCCGGTATAGGAGGAACGTT | -1.51
TAGCCTAGTTCATTGGGCCAGTATAGTACGCATC | -0.687
ATCGAAAGGTCGAAGTGAGTATAGAGAAAGGGAA | 0.919
GCTAGTTGGTCAGTAACAGGTCACACACCGGTCG | -0.167
GCTAGTTGTTCAGTAAAAGGTCACACACCGGTCG | 0.882
CCGACTGAGGCATAAGGTTACCATAAGCCAGCCC | -1.08
GATACAGGGTCAGCTAAAGGCCAGAGTATGGAAA | -0.758
CCGACTGGAGCAAAGGTTACCATACTCAGTACGA | -0.613
CGTCCAAGGTCAGAGAGGTCAGTGGATGCCGAGT | 0.285
ACTAGTTGGTCAGCTGAGGTCACCCACAATTCGG | 0.552
ATCTCTTGGTAAAGTTCAGTGAAAGATCGATAGA | 1.5
CAAACTAGGTCAAGAGGTCGAAGTCCGCTTCCCG | 0.502
TAGTCTAGGTCATGCGGGCCAGTATAGTGTCGGC | 1.87
CCCACTGGGCCAAAGGTCATTGATTCCAATGCTC | 0.641
ACTAGCAGGCCAAGTTTGGGTCACTCTAACAAAG | -0.928
CATACAGGGTCAGCTAGTCCAGAGTAGGGACGGC | 0.191
GCTGCTAGGTCAAATGATGGTCAGCTAAAGCTCG | 0.557
TGAAAGAGGTTAAAGATCAGGGAACGTGGCGTCG | 0.261
AGAACGAGGGCAATGAATTGATAGCACGGGTGGC | -0.479

Sequence | PBM binding z-score
ATATGTGGGTTACATCCGGGTCATTCAGGCTATG | 1.12
ATACCAGGGTGATCGTGAGGTCGTTGATACTAAC | 0.0794
TCTAGCAGGCCAGACGGTCACTCAAGAGGTACGG | -0.934
ACTATTAGTTGAAACGAGGGCAACCGATAGGTTG | 0.184
GCTGCTAGGTCAACTGATAGTCAGCTAAAGCTCG | -0.159
GCTAGCGGGCCATTTGGGTCACTCAATGACGGGC | -0.972
CCGACTGGGGCTTAAGGTTACCATAAGCCAGCCC | -1.22
CGAACGAGGGCATGTGTTGATAGCAAATGCCGAT | -0.807
CAAACTAGGTCAAGGGTCAAAGTCGAGCCAACCA | 1.02
AGAACGAGGGCAATGAGTTGATAGAACGGGTGGC | -0.564
ATCTCTATGTAAAGTTCAGTGAAAGATCGATAGA | 0.525
GCTTGTAGATCAAGGTTAAGAAAGACTAAGCTAA | -0.627
GCTATTAGTTGAAGGGGCAACCGAATGATTCTCG | -0.16
AGTCAAAGTTCACTAGGTACCGTAAGATTCAGCT | 0.945
TAGCCTAGGTCAGATCGGGCCTGTATACGCTATA | -0.0997
TCATATAGGTAAAGGTGTAAGTCGAACGATATGA | -0.187
GCGACTGGGGCATCAGCAGGTTACCATAACTTAA | -0.886
GCAGACAGGTGAAACGCAGGTAAATCAGGGTGGC | -0.862
CAAACTAGGTCACCGGAAGGTCAAAGTCCGCATG | 1.59
ACTATTAGTTGACTTAGGGTAACCGATACGACGC | 0.748

These sequences were tested on PPARa:RXRa (NR concentration 270 nM, RXRa partner concentration 90 nM) in the same assay as above.
Method in brief: as §1

Sequence | PBM binding z-score
AATACTGGGTCATCGTAGGCCAGAGTACGCACAG | 4.49
CAGCCTAGGTCAGGGCCGGTATAGGAGGAACGTT | 1.97
TAGCCTAGTTCATTGGGCCAGTATAGTACGCATC | 0.81
ATCGAAAGGTCGAAGTGAGTATAGAGAAAGGGAA | 4.23
GCTAGTTGGTCAGTAACAGGTCACACACCGGTCG | 2.06
GCTAGTTGTTCAGTAAAAGGTCACACACCGGTCG | 4.13
CCGACTGAGGCATAAGGTTACCATAAGCCAGCCC | 1.18
GATACAGGGTCAGCTAAAGGCCAGAGTATGGAAA | 4.67
CCGACTGGAGCAAAGGTTACCATACTCAGTACGA | 4.5
CGTCCAAGGTCAGAGAGGTCAGTGGATGCCGAGT | 4.94
ACTAGTTGGTCAGCTGAGGTCACCCACAATTCGG | 3.63
ATCTCTTGGTAAAGTTCAGTGAAAGATCGATAGA | 1.69
CAAACTAGGTCAAGAGGTCGAAGTCCGCTTCCCG | 5.23
TAGTCTAGGTCATGCGGGCCAGTATAGTGTCGGC | 3.92
CCCACTGGGCCAAAGGTCATTGATTCCAATGCTC | 6.5
ACTAGCAGGCCAAGTTTGGGTCACTCTAACAAAG | 1.03
CATACAGGGTCAGCTAGTCCAGAGTAGGGACGGC | 4.2
GCTGCTAGGTCAAATGATGGTCAGCTAAAGCTCG | 3.87
TGAAAGAGGTTAAAGATCAGGGAACGTGGCGTCG | 4.59
AGAACGAGGGCAATGAATTGATAGCACGGGTGGC | 1.32

Sequence | PBM binding z-score
ATATGTGGGTTACATCCGGGTCATTCAGGCTATG | 4.12
ATACCAGGGTGATCGTGAGGTCGTTGATACTAAC | 1.82
TCTAGCAGGCCAGACGGTCACTCAAGAGGTACGG | 0.21
ACTATTAGTTGAAACGAGGGCAACCGATAGGTTG | 1.14
GCTGCTAGGTCAACTGATAGTCAGCTAAAGCTCG | 3.77
GCTAGCGGGCCATTTGGGTCACTCAATGACGGGC | 1.26
CCGACTGGGGCTTAAGGTTACCATAAGCCAGCCC | 0.992
CGAACGAGGGCATGTGTTGATAGCAAATGCCGAT | 1.05
CAAACTAGGTCAAGGGTCAAAGTCGAGCCAACCA | 7.64
AGAACGAGGGCAATGAGTTGATAGAACGGGTGGC | 0.984
ATCTCTATGTAAAGTTCAGTGAAAGATCGATAGA | 1.87
GCTTGTAGATCAAGGTTAAGAAAGACTAAGCTAA | 1.56
GCTATTAGTTGAAGGGGCAACCGAATGATTCTCG | 0.84
AGTCAAAGTTCACTAGGTACCGTAAGATTCAGCT | 4.23
TAGCCTAGGTCAGATCGGGCCTGTATACGCTATA | 1.49
TCATATAGGTAAAGGTGTAAGTCGAACGATATGA | 1.81
GCGACTGGGGCATCAGCAGGTTACCATAACTTAA | 1.33
GCAGACAGGTGAAACGCAGGTAAATCAGGGTGGC | 0.983
CAAACTAGGTCACCGGAAGGTCAAAGTCCGCATG | 6.16
ACTATTAGTTGACTTAGGGTAACCGATACGACGC | 0.468
